Among the data in PubChem BioAssay (NCATS) are Potency values, retold here.

Results filed as inconclusive are left out. A call without a number means that no potency is given here. Active and inactive are the calls of the source. Calls follow the shape of the dose curve; as a rule, active = well fitted cell-killing curve with a large enough effect; inconclusive = small, poorly fitted or top-dose-only effect; inactive = no such curve, though single readings can be large or run the other way.
Potency is read from the fitted curve at half-maximal effect.

The nature of the assay: qHTS of pediatric cancer cell lines to identify multiple opportunities for drug repurposing: Primary screen for Saos-2 cells (AID 1347097). Also: nearly all actives have a fitted effect of over 40% in size. Particulars: Saos-2 viability, CellTiter-Glo ATP luminescence, 48 h; series mostly up to 46 µM. From the text: Drug repurposing or repositioning has been offered as a strategy for drug development in oncology programs. This approach has special potential for childhood cancers and other rare or orphan diseases, where the expected return on new drug development has been a disincentive to pharmaceuticals. […] In this project we exploit the poly-pharmacology of drugs to discover new indications via phenotypic screening of a panel of 19 well-characterized cell lines derived from solid tumors seen in children and adolescents. The goal is to identify approved drugs with previously unrecognized anticancer properties that has the potential to reveal new mechanisms and biological processes involved in carcinogenesis or drug resistance. We employed a titration-based paradigm (quantitative high-throughput screening or qHTS), where all compounds were tested at multiple concentrations for their effect on cell viability. Concentration-response curves (CRCs) were derived directly from the primary screen, and both potency and efficacy values were used to identify compounds with robust bioactivity profiles. We screened the NIH Chemical Genomics Center (NCGC) Pharmaceutical Collection (NPC) and Mechanism Interrogation Plate (MIPE) small molecule collections of approved and investigational compounds against these cell lines; and measured metabolically active cells after 48 hours of compound treatment as a proxy for cell viability. […] Assay Submitter: Nathalia J. Martinez, National Center for Advancing Translational Sciences, National Institutes of Health, Rockville, MD, USA; email: natalia.martinez@nih.gov Shen, M et al. Quantitative high-throughput phenotypic screening of pediatric cancer cell lines identifies multiple opportunities for drug repurposing. Oncotarget 2017 Dec 19;9(4):4758-4772. PMID 29435139.
The cells were obtained from University of North Carolina (UNC), Pediatric Preclinical Testing Program (PPT), and Coriell Institute (CI). qHTS cell viability assay: Cells were assayed in growth media at a density of 500-1,000 cells/well. Five microliters of cells were dispensed into 1,536-well, white, solid-bottom, TC-treated plates (Greiner Bio One) using a multidrop dispenser and incubated at 37 degrees C, 5% CO2, under a humidified atmosphere for 5 hours. Twenty-three nanoliters of compounds and controls (neutral control DMSO or positive control bortezomib at final concentration of 2.3 µM) were subsequently transferred by Kalypsys pintool. For primary screens, the MIPE collection was tested at 11-point dilutions (final concentrations range from 0.78 nM to 46 µM) and the NPC collection at 8-point dilutions (final concentrations range from 0.59 nM to 46 µM). Compounds tested in follow-up screens were assayed at 11-point dilutions. Cells were incubated for 48 hours, followed by addition of 3 µL of CellTiter-Glo (Promega). After a 15 min incubation at room temperature, samples were analyzed for luminescence intensity using a ViewLux High-throughput CCD imager equipped with clear filters.
As to `Cc1cc(-c2ccccc2)nnc1NCCN1CCOCC1`, the Potency result is “inactive”. Take `Cc1cccc(C)c1NC(=O)c1ccccc1C(=O)O`: the Potency result is “inactive”. For the compound `COc1cc(O)c(C(=O)c2ccccc2)cc1S(=O)(=O)O`, the Potency result is “inactive”. For the compound `CC(=O)O[C@H]1C[C@@H]2CC[C@@H]3[C@H](CC[C@@]4(C)[C@H]3C[C@H]([N+]3(C)CCCCC3)[C@@H]4OC(C)=O)[C@@]2(C)C[C@@H]1N1CCCCC1`, the Potency entry is “inactive”. The result for `O=C(CCCN1CC=C(n2c(=O)[nH]c3ccccc32)CC1)c1ccc(F)cc1` reads “inactive”; that for `C=C[C@H]1CN2CC[C@H]1C[C@@H]2[C@@H](O)c1ccnc2ccc(OC)cc12`, “inactive”; that for `NS(=O)(=O)c1cc(C(=O)O)cc(N2CCCC2)c1Oc1ccccc1`, “inactive”.

Take `CC(=O)Nc1ccc(OC(=O)c2ccccc2OC(C)=O)cc1`: the Potency result is “inactive”.

Consider `O=C(O)CCc1nc2ccccc2[nH]1`, for which the Potency entry is “inactive”.

Turning to `CC(=O)Nc1ccc(S(=O)(=O)Nc2ccc([N+](=O)[O-])cc2)cc1`, the Potency result was “inactive”.

For `C=C[C@H]1CN2CC[C@H]1C[C@H]2[C@H](O)c1ccnc2ccc(OC)cc12`, the Potency entry was “inactive”. In the case of `Cc1cc(C)cc(OCC2CNC(=O)O2)c1` (stereo not given), the Potency result was “inactive”. Next, `CC(C)(C)NCC(O)COc1cccc2c1C[C@H](O)[C@H](O)C2` (stereo not given in full): “inactive”; `Cc1cc(NS(=O)(=O)c2ccc(N)cc2)nc(C)n1`: “inactive”; `COc1cc(C(=S)N2CCOCC2)ccc1O`: “inactive”. For the compound `CN1CCc2cccc3c2[C@H]1Cc1ccc(O)c(O)c1-3`, the Potency was 21.1 µM (active).

As to `Cc1ccccc1OCC(O)CO` (stereo not given), the Potency entry is “inactive”. Take `Nc1ccc(S(=O)(=O)Nc2cnc3ccccc3n2)cc1`: the Potency entry is “inactive”. With `Cc1ccc(S(=O)(=O)NC(=O)NC2CCCC2)cc1`, the Potency result is “inactive”.

For `COC(=O)C(c1ccccc1Cl)N1CCc2sccc2C1` (stereo not given), the Potency entry was “inactive”. Regarding `CN(C)CCOC(=O)C(c1ccccc1)C1(O)CCCC1` (stereo not given), the Potency entry is “inactive”. Regarding `c1ccc(CC2=NCCN2)cc1`, the Potency entry is “inactive”. Next, `CC(=O)OC[C@H]1O[C@@H](n2ncc(=O)[nH]c2=O)[C@H](OC(C)=O)[C@@H]1OC(C)=O`: 4.22 µM (active). Turning to `CCN(CC)CCOc1ccccc1C(=O)CCc1ccccc1`, the Potency result was “inactive”. As for `CCCc1ncc(C[n+]2ccccc2C)c(N)n1`, the Potency entry is “inactive”. Next, `CC1=C(C(=O)O)N2C(=O)[C@@H](NC(=O)[C@H](N)c3ccccc3)[C@H]2SC1`: “inactive”. Take `COc1cc(C(=O)N2CCCCCCC2)cc(OC)c1OC`: the Potency result was “inactive”. As for `CC(=O)N[C@@H](CCC(=O)O)C(=O)O`, the Potency entry is “inactive”. Turning to `C[C@@H](O)[C@H]1C(=O)N2C(C(=O)O)=C([C@H]3CCCO3)S[C@H]12`, the Potency entry was “inactive”. `CCOC(=O)[C@H](CCc1ccccc1)N[C@@H](C)C(=O)N1[C@H](C(=O)O)C[C@@H]2CCC[C@@H]21`: the Potency entry was “inactive”.

As to `OC1C(O)C(O)C(O)C(O)C1O` (stereo not given), the Potency entry is “inactive”. Turning to `O=[N+]([O-])c1ccc(/C=N\O)o1`, the Potency entry is “inactive”.

`Cc1nc(-c2ccc(Cl)cc2)oc1COC(C)(C)C(=O)O`: the Potency entry is “inactive”. Consider `CC(=O)Nc1ccc(CC(=O)O)cc1`, for which the Potency result was “inactive”. The result for `CC(C)Cc1ccc(CC(=O)O)cc1` reads “inactive”.

On to `COc1ccc(S(=O)(=O)N2c3ccc(Cl)cc3[C@@](O)(c3ccccc3Cl)[C@H]2C(=O)N2CCC[C@@H]2C(N)=O)cc1OC`, for which the Potency result is “inactive”. As to `CCOCCn1c(N2CCCN(C)CC2)nc2ccccc21`, the Potency result was “inactive”. On to `Cl/C(=C\n1cncn1)c1ccc(Cl)cc1Cl`, for which the Potency result was “inactive”. Regarding `Cc1cc(CC(=O)O)c(C)n1-c1ccc(Cl)cc1`, the Potency entry is “inactive”. Turning to `CC(O)Cn1cnc2c1c(=O)n(C)c(=O)n2C` (stereo not given), the Potency entry was “inactive”.
